Assay results reported in PubChem BioAssay AID1159580 (chemical genetic matrix, 2015).
Hit rate of the full screen: of about 5,500 compounds, about 2,000 (36%) were called active. Not shown: some 18% with an inconclusive outcome. No stated cut-off is given here; in the data, active means normalized growth mostly below about 0.91 (no sharp cut-off); inconclusive means no clear call, values can overlap the other calls; inactive means mostly above about 0.92. The list shows a part of the results.

Assay: chemical genetic growth profiling, strain panel (AID 1159580);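 further: tested at 20 µM; growth read once vehicle control cultures reached saturation at 30 °C; 1 = growth at the plate median or of vehicle wells; lower values mean less growth of the strain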
Details: S. cerevisiae deletion strains, growth OD

Measured: normalized growth

C[N+]1(C)CCc2cc3c(cc2[C@H]1[C@@H]1OC(=O)c2c1ccc1c2OCO1)OCO3
inactive: locus YAL040C, strain CLN3, active compounds read low 0.982 | locus YDR150W, strain NUM1, active compounds read low 0.997 | locus YER002W, strain NOP16, active compounds read low 0.991 | locus YGR078C, strain PAC10, active compounds read low 1.01 | locus YNL128W, strain TEP1, active compounds read low 1 | locus YNL153C, strain GIM3, active compounds read low 0.998 | locus YNL175C, strain NOP13, active compounds read low 0.987 | locus YNL197C, strain WHI3, active compounds read low 1.05 | locus YNL224C, strain SQS1, active compounds read low 0.994 | locus YNL322C, strain KRE1, active compounds read low 1.01 | locus YOR083W, strain WHI5 (second series), active compounds read low 1 | locus YPL055C, strain LGE1, active compounds read low 1.01

CCCCCCCCCCCCCCCC(=O)OCC(O)CO (stereo not given)
inactive: locus YHR030C, strain SLT2, active compounds read low 1 | locus YHR079C, strain IRE1, active compounds read low 0.99 | locus YJL095W, strain BCK1, active compounds read low 0.967 | locus YJR066W, strain TOR1, active compounds read low 0.936 | locus YLR113W, strain HOG1, active compounds read low 1 | locus YNL183C, strain NPR1, active compounds read low 0.93 | locus YOR231W, strain MKK1, active compounds read low 1.01 | locus YPL256C, strain CLN2, active compounds read low 1.02
